A selection: hits, their analogues and other compounds. The true share with any hit is near 0.87%.
RECQ1 inh = blocks DNA unwinding by human RECQ1 | RECQ1 DNA unwinding, red fluorescence kinetic read | Potency, µM (highest dose often 57.3 µM), inactives show top-dose activity, negative = inhibition, actives largely listed as inhibitors | 240,000 tested, 0.54% active;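 also: plate controls were vehicle for no effect and no enzyme for full effect; nearly all actives have a fitted effect of over 30% in size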
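50 nM RECQ1T1 preincubated 15 min with compound in Tris pH 8.0 buffer with MgCl2, DTT, Tween-20 and 2.5 ug/ml poly(dI-dC); started with 200 nM TAMRA/BHQ-2 forked duplex and 2 mM ATP. Unwinding read as fluorescence (525/598 nm), two reads 2 h apart.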
BLM inh = blocks DNA unwinding by human BLM helicase; recombinant BLM DNA unwinding, fluorescence dequenching; Potency, µM (titrated, usually from 56.1 µM), inactives show top-dose activity change, negative = inhibition, usual class: inhibitors; 350,000 tested, 0.2% active;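 also: plate controls were vehicle for no effect and no enzyme for full effect; nearly all actives have a fitted effect of over 35% in size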
KAT2A inh = blocks human GCN5L2 histone acetyltransferase; Q92830; GCN5L2 HAT assay, ThioGlo1 CoA-SH fluorescence; Potency, µM (highest dose often 58.9 µM), for the others: at the top dose activity change, negative = inhibition, actives largely listed as inhibitors; 390,000 tested, 0.21% active
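Fluorescence readout, Ex340nm/Em540nm: ThioGlo1 (50uM final) reacts with free CoA thiol released as 20nM GCN5L2 acetylates H3(1-25) peptide (75uM) using acetyl-CoA (70uM). Compound and enzyme sat 15 min beforehand; 20 min room-temperature reaction.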
APE1 inh = blocks human APE1 abasic DNA cleavage; recombinant APE1, TAMRA/BHQ-2 abasic DNA cleavage fluorescence; Potency, µM (titrated, usually from 65.8 µM), without a hit: top-dose activity change, negative = inhibition, actives largely listed as inhibitors; 350,000 tested, 0.35% active;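 also: plate controls were vehicle for no effect and reference inhibitor for full effect; nearly all actives have a fitted effect of over 55% in size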
Target sequence (P27695 whole entry, looked up): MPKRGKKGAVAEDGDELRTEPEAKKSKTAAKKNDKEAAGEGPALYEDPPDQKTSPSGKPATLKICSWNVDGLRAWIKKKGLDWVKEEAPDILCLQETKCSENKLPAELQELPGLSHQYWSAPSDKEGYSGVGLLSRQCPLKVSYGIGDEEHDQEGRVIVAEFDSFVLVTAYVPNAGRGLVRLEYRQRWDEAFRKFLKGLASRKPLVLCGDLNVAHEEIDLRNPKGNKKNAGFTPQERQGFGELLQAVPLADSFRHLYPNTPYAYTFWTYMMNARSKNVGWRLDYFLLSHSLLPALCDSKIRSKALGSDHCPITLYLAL
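Enzyme (0.75 nM final) and test compound are incubated 15 min at room temperature before adding 50 nM quenched THF abasic-site duplex. Cleavage dequenches TAMRA, followed at 525/598 nm over three reads one minute apart.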
TDP1 block = blocks human tyrosyl-DNA phosphodiesterase 1; Potency, µM (doses to about 130 µM), for inactives: top-dose activity change, negative = inhibition, most hits filed as inhibitors; 350,000 tested, 0.28% active; recombinant TDP1, AlphaScreen DNA substrate cleavage; Q9NUW8; also: nearly all actives have a fitted effect of over 40% in size
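Recombinant human Tdp1 (E. coli-expressed, 1 nM final) preincubated with compounds 15 min at room temperature, then 5'-biotin/3'-phosphotyrosine-FITC DNA substrate (15 nM final) added for 5 min. AlphaScreen beads (10 ug/ml final) added 10 min; cleavage lowers signal.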
Active calls of the source: *; i = inactive; ? = inconclusive; . = no result given; ! = a repeat was not active; [ ] = another dose, or the depositor's remark. Calls follow the shape of the dose curve; as a rule, active = well fitted curve in the direction sought with a large enough effect; inconclusive = small, poorly fitted or top-dose-only effect, or another doubt; inactive = no such curve, though single readings can be large; an effect the other way counts as inactive or inconclusive. Unless noted, % is scaled to controls: 0 for no effect and ±100 for the full control effect; potency is read from the fitted curve at half-maximal effect.

SMILES	RECQ1 inh	BLM inh	KAT2A inh	APE1 inh	TDP1 block
Cc1cc(SCC(=O)Nc2ccc(Cl)cc2)nc2ccccc12	.	0.3%	-7.9%	.	.
COc1ccc(-c2cc3ccc(O)cc3oc2=O)cc1	.	-6.0%	31.6µM*	-20.6%	1.7%
COc1cc(/C=C(\C#N)C(N)=O)cc(CSc2nc3ccccc3s2)c1O	18.4%	-4.8%	28.2µM*	-2.5%	14.6%
CC(=O)Nc1cc(NC(C)=O)cc(C(=O)OCC(=O)N(c2ccccc2)C2CCS(=O)(=O)C2)c1 (configuration not stated)	.	.	-8.5%	-35.3%	44.7µM*
CCc1cc2c(=O)c(-c3nc4ccccc4n3C)coc2c(CN2CCC(C)CC2)c1O	.	2.0%	-21.6%	3.0%	.
Cc1ccc(NS(=O)(=O)c2ccc3c(c2)CC(=O)N3C)cc1C	.	.	.	.	1.5%
Cc1ccc(CSc2nnc(SCC(=O)N/N=C/C=C/c3ccccc3[N+](=O)[O-])s2)cc1	i	-2.9%	-0.7%	-0.1%	5.5%
CCCCN(C(=O)c1cccc(-n2cccc2)c1)c1c(N)n(Cc2ccccc2)c(=O)[nH]c1=O	.	.	-18.9%	2.67µM*	.
COC(=O)NC(c1ccc(Cl)cc1)C(C(C)=O)C(=O)OC (configuration not stated)	-0.5%[11.5 µM]	-1.8%[12.4 µM]	.	?	7.9%[21 µM]
COc1ccc(CN(Cc2ccco2)C(=O)c2ccccc2F)cc1	.	-2.8%	-1.7%	.	9.3%
CCN(CC(=O)Nc1ccccc1C(F)(F)F)C(=O)c1cc2c(s1)CCCCC2	.	.	-4.5%	-6.4%	.
CCOc1ccc(C(=O)NCCC(=O)NCCCC(=O)O)cc1	i	-0.3%	-3.8%	-0.6%	2.3%
CCOc1cc(/C=C(\C#N)C(=O)Nc2cccc(C(=O)O)c2)cc(Br)c1OC(=O)c1ccc(OC)cc1	.	-23.6%	25.1µM*	-2.6%	-3.5%
O=C(Cn1c(=O)n(Cc2ccc(C(=O)NCc3ccc4c(c3)OCO4)cc2)c(=O)c2ccccc21)Nc1ccc(F)cc1F	.	-15.3%	-8.9%	.	25.1µM*
Cc1ccc(OCc2ccoc2C(=O)O)cc1C	-11.2%	-0.3%	-9.3%	?	50.1µM*
S=c1[nH]nc(-c2cc(-c3ccccc3)n[nH]2)n1/N=C/c1cccc(Cl)c1	?	-19.6%	-21.2%	-5.2%	35.5µM*
CCN1CCOC(=O)C1CC(=O)Nc1cc(C)ccc1OC (configuration not stated)	.	-0.8%	-6.5%	.	0.6%
CC(=C/C(=O)O)/C=C/c1ccc(Cl)o1	-2.7%	85.3%	-3.1%	-3.0%	25.1µM*
CCC(=O)O[C@@H]1CC(=O)O[C@H](C)C/C=C/C=C/[C@H](O)[C@H](C)C[C@H](CC=O)[C@H](O[C@@H]2O[C@H](C)[C@@H](O[C@H]3C[C@@](C)(O)[C@@H](OC(=O)CC)[C@H](C)O3)[C@H](N(C)C)[C@H]2O)[C@H]1OC	.	.	.	-2.9%[21 µM]	.
COc1cc(N=Nc2cccc(S(N)(=O)=O)c2)c2ccccc2c1N	i	3.98µM*	-10.0%	?	8.6%
O=C(COC(=O)c1ccc(Cl)c(S(=O)(=O)N2CCCC2)c1)NCc1ccccc1	.	.	-6.2%	7.52µM*	35.5µM*
Cc1ccc(COC(=O)Cc2coc3cc(O)ccc23)cc1	.	-11.7%	-6.9%	-19.8%	-7.0%
NS(=O)(=O)c1ccc(-c2ccc(C=C3C(=O)c4ccccc4C3=O)o2)cc1	.	-3.1%	1.9%	32.9%	.
CCc1nn2c(=O)cc(COc3cccc(NC(=O)c4ccco4)c3)nc2s1	.	-19.9%	-9.0%	-3.7%	50.1µM*
Cc1ccc(-c2no[n+]([O-])c2C#N)cc1	.	.	.	-5.2%	.
SMILES	RECQ1 inh	BLM inh	KAT2A inh	APE1 inh	TDP1 block
Nc1nc(=S)n(-c2ccccc2)[nH]1	-3.3%	-7.4%	?	3.6%	7.4%
Cc1ccc2scc(N3CCN(c4ccc(F)cc4)CC3)c(=O)c2c1	.	1.2%	-11.8%	.	7.7%
COc1ccc(OC)c(-c2csc(NC(=O)COC(=O)c3ccc(NC(=O)CC#N)cc3)n2)c1	.	.	?	15µM*	-0.5%
CCCCN(C(=O)c1cc(-c2ccco2)nc2ccccc12)c1c(N)n(CCC)c(=O)[nH]c1=O	.	.	-18.5%	?	28.2µM*
Cc1cccc(NC(=O)c2cnn3c2NC(=C2CC2)C=C3C(F)F)n1	.	.	.	10.5%	.
O=C(N/N=C\c1c(O)ccc2ccccc12)c1ccc(O)cc1	.	-17.1%	-3.2%	-18.6%	.
Oc1ccc(/C=N/N2CCCCC2)c(O)c1O	.	-9.0%	1.2%	-38.8%	.
N#Cc1c(-c2ccc(Br)cc2)no[n+]1[O-]	.	.	.	-0.4%	.
COc1cc(NCc2ccc3nc(N)nc(N)c3c2C)cc(OC)c1OC	i	17.8µM*!	-18.4%	?	19.4%
Cc1c(Cn2cnc3c(cnn3C(C)(C)C)c2=O)cccc1C(F)(F)F	.	.	.	-2.2%	.
Cc1ccc(S(=O)(=O)CC(=O)c2ccccc2)cc1	?	-3.3%	-3.8%	10.8%	0.0%
NCC(O)c1ccc(O)c(O)c1 (configuration not stated)	-11.4%	?	-5.0%	0.355µM*	?
Cn1cc(C(=O)O)c(=O)c2cc(S(=O)(=O)N3CCCCC3)ccc21	.	-3.1%	1.0%	.	13.0%
O=c1c(-c2ccccc2)coc2cc(O)cc(O)c12	-13.4%	22.4µM*	28.2µM*	?	-12.4%[56.1 µM]
Cc1cccc(NC(=O)CNC(=O)CCc2nc3sc4c(c3c(=O)[nH]2)CCCC4)c1C	.	.	?	10.6µM*	?
Cc1ccc2c(c1)c(CC(NC(=O)c1ccccc1Oc1ccccc1)C(=O)O)cn2C(=O)OCc1ccccc1 (configuration not stated)	?	-18.3%	10µM*	-6.5%	6.2%
O=C(O)CCCCCNC(=O)CSc1nnc(-c2ccc([S+](=O)([O-])N3CCCC3)cc2)n1-c1ccccc1	.	.	.	42.8%	.
COc1cccc(CNC(=O)C2=C(C)C(=O)OC23CCN(C(C)=O)CC3)c1OC	.	1.2%	0.5%	.	-7.5%
CC(C)c1ccc(Cn2cnc3c(cnn3C(C)(C)C)c2=O)cc1	.	.	.	-11.6%	.
O=c1n(-c2ccccc2)c(=O)n2n1CC[C@H]1/C(=N\OC[C@@H](O)COCc3ccco3)[C@H]3O[C@@H]3[C@@H](O)[C@@H]12	3.2%[11.5 µM]	3.5%[12.4 µM]	.	10.0%[12.4 µM]	5.8%[21 µM]
COc1ccc(OC)c(C2CC(=O)N3CN(c4ccc(C)c(Cl)c4)CSC3=C2C#N)c1 (configuration not stated)	-5.2%	-5.6%	14.1µM*	-0.9%	7.8%
S=c1nc(-c2ccccc2)[nH]n1-c1ccccc1	-10.6%	-3.9%	12.6µM*	16.7%	2.0%
CSc1cc2c(s1)c1cnn(Cc3ccccc3F)c(=O)c1n2C	.	.	.	.	0.5%
COc1cc(/C=N/NC(=O)c2cccc([N+](=O)[O-])c2)ccc1OCc1ccccc1	-28.9%	-3.1%	-1.5%	-6.1%	-5.1%
CN(CCOc1ccc(C[C@H](Nc2ccccc2C(=O)c2ccccc2)C(=O)O)cc1)c1ccccn1	-7.6%	-3.5%	31.6µM*	13.6%	16.2%[56.1 µM]
NS(=O)(=O)c1cc(C(=O)NC2CCSc3ccccc32)ccc1Cl (configuration not stated)	.	8.91µM*	?	0.119µM*	1.26µM*
